Measurements: PubChem BioAssay AID1671463 (Sanford-Burnham Center for Chemical Genomics, 2021)
Among all 370,000 compounds or so, about 520 (0.14%) were called active. Cut-off read from the data, not from the text of the source: active = activation above about 40%; inactive = the rest. Shown is part of a subset that was picked to be rich in actives.

Biological target: Atrial natriuretic peptide receptor 1 (Homo sapiens) (UniProt P16066)
Assay: GC-A stimulated cGMP production enhancers – HEK293 GC-A cells, cGMP TR-FRET, EC30 ANP, primary screen (AID 1671463)
Conditions: at 10 µM, active compounds read high, 0% at EC30 ANP, 100% saturating ANP

Chain of Atrial natriuretic peptide receptor 1 (Homo sapiens) (P16066 whole entry, looked up): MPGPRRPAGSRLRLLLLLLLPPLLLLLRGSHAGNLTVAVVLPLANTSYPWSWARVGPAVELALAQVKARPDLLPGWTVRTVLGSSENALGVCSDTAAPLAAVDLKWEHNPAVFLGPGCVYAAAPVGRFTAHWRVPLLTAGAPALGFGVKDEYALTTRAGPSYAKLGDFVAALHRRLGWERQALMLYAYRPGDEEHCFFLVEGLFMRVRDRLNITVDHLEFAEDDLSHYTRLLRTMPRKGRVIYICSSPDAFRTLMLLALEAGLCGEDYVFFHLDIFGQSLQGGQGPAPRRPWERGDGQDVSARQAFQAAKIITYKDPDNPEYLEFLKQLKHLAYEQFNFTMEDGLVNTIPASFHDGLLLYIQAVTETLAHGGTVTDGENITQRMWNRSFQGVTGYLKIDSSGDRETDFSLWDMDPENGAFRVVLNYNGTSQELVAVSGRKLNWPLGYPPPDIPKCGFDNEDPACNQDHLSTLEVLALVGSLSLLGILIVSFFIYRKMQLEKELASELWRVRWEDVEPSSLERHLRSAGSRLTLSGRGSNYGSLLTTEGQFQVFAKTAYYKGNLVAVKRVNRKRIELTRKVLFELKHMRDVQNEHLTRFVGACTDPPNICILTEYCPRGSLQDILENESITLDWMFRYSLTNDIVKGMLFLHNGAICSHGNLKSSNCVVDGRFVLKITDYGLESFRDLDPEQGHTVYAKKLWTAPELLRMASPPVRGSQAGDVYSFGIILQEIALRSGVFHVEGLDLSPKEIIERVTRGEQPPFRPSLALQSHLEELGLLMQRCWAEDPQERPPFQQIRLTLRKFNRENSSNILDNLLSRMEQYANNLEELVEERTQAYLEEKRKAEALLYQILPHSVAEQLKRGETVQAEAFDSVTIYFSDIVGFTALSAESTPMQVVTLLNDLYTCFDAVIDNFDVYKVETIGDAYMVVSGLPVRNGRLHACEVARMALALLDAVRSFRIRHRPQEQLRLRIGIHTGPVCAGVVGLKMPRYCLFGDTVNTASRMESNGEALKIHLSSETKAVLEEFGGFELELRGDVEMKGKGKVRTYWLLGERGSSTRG

Row | Compound | activation
1 | Fc1ccc(Nc2nnns2)cc1 | 3.58% (inactive)
2 | O=C(O)C1CCCN1S(=O)(=O)c1ccc(Br)cc1 (centres undefined) | 3.81% (inactive)
3 | O=C(CN1C2CCC1CC(NC(=O)C1CC1)C2)NCc1ccccc1 (centres undefined) | 0.13% (inactive)
4 | CCCCCCCCN1C(=O)[C@@H](CC(=O)NCc2ccccc2)C[C@@]2(C(=O)OC)C1=C[C@H](C(C)(C)C)O[C@@H]2C | 2.65% (inactive)
5 | CCOc1c(Br)cc(/C=C2\C(=O)N(CCC#N)N=C2C)cc1OC | 40.1% (active)
6 | CS(=O)(=O)c1cccc(-c2ccc3nncn3c2)c1 | 4.9% (inactive)
7 | O=c1c2ccccc2c(-c2ccc(Br)cc2)nn1Cc1ccccc1 | 1.66% (inactive)
8 | O=C(CSc1nnc(-c2ccncc2)o1)NCc1ccc(Cl)cc1 | -2.38% (inactive)
9 | CCCc1cc(=O)[nH]c(SCC(=O)c2c(N)n(CC(C)C)c(=O)n(C)c2=O)n1 | -6.69% (inactive)
10 | COC(=O)c1cn(C)c2ccc(S(=O)(=O)N3CC(C)CC(C)C3)cc2c1=O (centres undefined) | -6.76% (inactive)
11 | Cc1ccc(NS(=O)(=O)c2ccc(-c3coc(C)n3)cc2)c(C)c1 | 4.2% (inactive)
12 | COc1ccc(C2CC(c3cccc(OC)c3)=NN2c2ccc(S(N)(=O)=O)cc2)cc1 (centres undefined) | 6.44% (inactive)
13 | CCOc1ccc(NC(=O)CSc2ncnc3c2sc2ccccc23)cc1 | 38.7% (inactive)
14 | COc1ccccc1CNC(=O)CSc1nc(=O)n(Cc2ccncc2)c2c1CCC2 | 2.8% (inactive)
15 | COc1ccc2cc(C(=O)O)n(CC(=O)c3ccccc3)c2c1 | -0.02% (inactive)
16 | CCOC(=O)N1CCN(C(=O)CSc2nnc(-c3c[nH]c4ccccc34)n2CCOC)CC1 | -1.3% (inactive)
17 | C#CCOc1ccc(/C=C2/C(=O)ON=C2C)cc1OCC | 43.3% (active)
18 | CC(NC(=O)CCCC1CCCCC1)c1ccc(S(N)(=O)=O)cc1 (centres undefined) | -4.53% (inactive)
19 | C=CCN1C(=O)[C@@H](CC(=O)NCCCCc2ccccc2)[C@]2(C(=O)OCC)CCCCC/C=C/12 | 3.65% (inactive)
20 | CCCn1nnnc1NC(=O)COc1ccc(Cl)cc1C | 0.54% (inactive)
21 | COC(=O)Cc1ccc(OC(=O)C2CCN(S(=O)(=O)c3ccc(OC)c(OC)c3)CC2)cc1 | 3.18% (inactive)
22 | CC(C)Oc1ccc(S(=O)(=O)N2CCOCC2)cc1NC(=O)C1CCCC1 | 0% (inactive)
23 | Cc1ccccc1CN1CCCCC(NC(=O)c2cccc(C#N)c2)C1=O (centres undefined) | 1.67% (inactive)
24 | Cc1cccc(-n2ncc(Cl)c(Cl)c2=O)c1 | 40.6% (active)

Row | Compound | activation
25 | CCOc1ccccc1NC(=O)C1CCC(CNc2c(N3CCOCC3)c(=O)c2=O)CC1 (centres undefined) | 0.11% (inactive)
26 | CCOC(=O)C(=O)N(Cc1ccccc1)c1ccccc1C(=O)Nc1cc(OC)ccc1OC | -11.8% (inactive)
27 | COc1cc(CNc2ncn[nH]2)ccc1OCc1ccccc1C | 0.42% (inactive)
28 | CCc1ccc(Oc2coc3cc(O)ccc3c2=O)cc1 | 9.73% (inactive)
29 | COc1ccc(N(CC(=O)NCC2CCCO2)C(=O)CCC(=O)Nc2nccs2)c(OC)c1 (centres undefined) | 4.75% (inactive)
30 | CCn1nc(C(=O)NNC(=O)C2CSC3(C)CCC(=O)N23)c2ccccc2c1=O (centres undefined) | -1.32% (inactive)
31 | C#CCCN([C@H](C(=O)OC)C(C)C)S(=O)(=O)c1ccc(F)cc1Br | -5.17% (inactive)
32 | CCOc1ccc(-n2cnc3c(=O)[nH]c(N)nc32)cc1 | 23% (inactive)
33 | COc1ccc(NC(=O)CN(C)C(=O)Cc2coc3cc(C)c(C)cc23)cc1 | 0.74% (inactive)
34 | CCOc1cc(/C=N/O)ccc1OCc1ccccc1F | -0.44% (inactive)
35 | CCc1c(C)[nH]c(=S)c(C#N)c1C | 2.4% (inactive)
36 | O=C(O)CCSc1nnc(-c2ccccc2)n1-c1ccccc1 | 4.68% (inactive)
37 | Nc1c(N(CCO)C(=O)C2CCCCC2)c(=O)[nH]c(=O)n1Cc1ccccc1 | -4.4% (inactive)
38 | CCc1c(C)sc(NC(=O)OC)c1C(=O)N1CCOCC1 | 0.05% (inactive)
39 | COC(=O)c1ccc(C2C3=C(Nc4nnnn42)c2ccccc2OC3)cc1 (centres undefined) | 1.48% (inactive)
40 | Cc1noc(C)c1COc1cccc(C(=O)Nc2cccnc2)c1 | -4.16% (inactive)
41 | CN(CC(=O)Nc1c(Cl)cccc1Cl)C(=O)c1ccncc1 | 3.63% (inactive)
42 | Cc1nc(Cl)c2oc3ccccc3c2n1 | 41.1% (active)
43 | CSCCC(Nc1ccc(S(=O)(=O)N2CCOCC2)cc1[N+](=O)[O-])C(=O)OCC(=O)N(C(C)C)C(C)C (centres undefined) | 3.61% (inactive)
44 | CCN(CC(=O)Nc1cc(Cl)ccc1C)C(=O)CSCc1ccc(C)cc1 | -0.6% (inactive)
45 | O=C(CCC1CCCN(Cc2ccc(O)c(Cl)c2)C1)NCc1ccccc1F (centres undefined) | 3.25% (inactive)
46 | Cc1cccc(NC(=O)C2CCCN2S(=O)(=O)c2ccc(F)cc2)c1C (centres undefined) | 0.56% (inactive)
47 | CC[n+]1cc(C)ccc1/C=C/c1ccc(N(C)C)cc1 | -28.2% (inactive)
48 | Cc1noc(C)c1COC(=O)COc1ccc(-c2ccccc2)cc1 | 42% (active)

Row | Compound | activation
49 | CC(=O)NC(c1cccs1)c1cc(Br)c2cccnc2c1O (centres undefined) | -1.9% (inactive)
50 | Cc1nc(-c2ccc(Cl)cc2)sc1C(=O)CBr | 49.9% (active)
51 | C/C=C/c1ccc(OCCOc2ccc(C=O)cc2OC)c(OC)c1 | 3.2% (inactive)
52 | O=C(c1ccc(F)c(S(=O)(=O)N2CCOCC2)c1)N(CCc1ccccc1)Cc1ccccc1 | -3.51% (inactive)
53 | CCNC(=O)N1CCN(S(=O)(=O)c2ccc3c(c2)OCCCO3)CC1 | -0.67% (inactive)
54 | O=C(CN1C(=O)c2ccc([N+](=O)[O-])cc2C1=O)Nc1nnc(C2CC2)s1 | 5.52% (inactive)
55 | Cc1csc(NC(=O)C2CCCN2C(=O)OCC(C)C)n1 (centres undefined) | -0.58% (inactive)
56 | CCCCOc1ccc(N(CC(=O)NCC2CCCO2)C(=O)CCC(=O)Nc2cc(C)ccn2)cc1 (centres undefined) | 0.77% (inactive)
57 | O=C(NCCc1ccco1)c1nn(Cc2ccccc2)c(=O)c2ccccc12 | 41.3% (active)
58 | CC1(C)Cc2nc3sc4c(SCC(=O)NC(c5ccccc5)c5ccccc5)ncnc4c3cc2CO1 | 52.8% (active)
59 | COc1ccc(/C=C/CN2CCN(Cc3ccc(C)cc3)C(CCO)C2)cc1 (centres undefined) | 0.4% (inactive)
60 | O=C(COC(=O)CSc1nnc(-c2ccc(Cl)cc2)o1)Nc1cc(Cl)cc(Cl)c1 | 60.5% (active)
61 | Cc1ccc(S(=O)(=O)CC(=O)NC(C)c2ccccc2)cc1 (centres undefined) | 4.14% (inactive)
62 | Cc1ccc(NC(=O)CN(C)C(=O)COC(=O)C(C)(C)Oc2ccc(Cl)cc2)cc1 | -1.24% (inactive)
63 | COc1ccc2occ(C(=O)c3ccc(N=C(C)N(C)C)cc3)c2c1 | -4.34% (inactive)
64 | COCCCN1C(=O)C(=O)/C(=C(/O)c2ccc(S(=O)(=O)N3CCOCC3)cc2)C1c1ccc(F)cc1 (centres undefined) | 1.53% (inactive)
65 | CCOc1ccc2nc(Cl)c(C3CC(c4ccccc4)=NN3C(=O)c3cccs3)cc2c1 (centres undefined) | 1.83% (inactive)
66 | Cc1cc(NC(=O)CS(=O)(=O)c2cn(C)c3ccccc23)no1 | 1.25% (inactive)
67 | Cc1ccc(C(c2nnnn2CS(=O)(=O)c2ccc(C)cc2)N2CCC(C)CC2)cc1 (centres undefined) | -0.04% (inactive)
68 | O=C(OCC(=O)N1CCCC1)c1ccc(Cl)nc1 | -0.33% (inactive)
69 | CCOC(=O)CNc1nc(Cl)nc(Nc2ccccc2)n1 | -0.38% (inactive)
70 | CCCCN1C(=S)NC[C@@H]1C(C)CC (some centres undefined) | -0.8% (inactive)
71 | [O-][n+]1c2c(nn1-c1ccc(Cl)c(Cl)c1)-c1nonc1CC2 | 9.72% (inactive)
72 | O=C1CC[C@@H](COc2ccc3[nH]cc(-c4ccccc4)c3c2-c2ccccc2)N1 | 2.69% (inactive)

Row | Compound | activation
73 | Cc1cc(C)nc(S/C=C/C(=O)c2ccccc2)n1 | 43.5% (active)
74 | Cc1ccc(C(=O)NC(=S)Nc2ccc3[nH]c(=O)[nH]c3c2)cc1C | -4.45% (inactive)
75 | COc1ccc(NC(=S)SC)cc1OC | 1.77% (inactive)
76 | C[C@@H](O)c1nc2ccccc2n1N | 1.42% (inactive)
77 | Cc1ccc(Cl)cc1NC(=O)COC(=O)C1CCCCC1 | 4.33% (inactive)
78 | CCOc1ccc(Oc2c(Cl)cnn(-c3ccc(C)cc3)c2=O)cc1 | 4.6% (inactive)
79 | CC(=O)OCCN1CCCC12CCC(c1ccccc1)CC2 (centres undefined) | 4.33% (inactive)
80 | O=C1C=C(c2ccnc3cc(Cl)ccc23)C[C@@H](c2ccc3c(c2)OCO3)C1 | 0.61% (inactive)
81 | COc1ccc([N+](=O)[O-])cc1NC(=O)CC1SC(=Nc2cccc(C)c2C)N(/N=C(\C)c2ccc(C)cc2)C1=O (centres undefined) | 0.41% (inactive)
82 | C=CCOc1ccc(Cl)cc1CNCCCN1CCOCC1 | -6.85% (inactive)
83 | Cc1cccc(C(=O)Nc2ccccc2-c2nnn(CC(=O)Nc3ccc4c(c3)OCCO4)n2)c1 | -13.7% (inactive)
84 | CC(=O)c1c(C)[nH]c(=S)c(C#N)c1-c1ccc(F)cc1 | 5.29% (inactive)
85 | Cc1nn(Cc2ccccc2)c(C)c1C(=O)N1CCN(CC(=O)Nc2ccccc2Cl)CC1 | 4.37% (inactive)
86 | CCN(CC)S(=O)(=O)c1ccc(CNC(=O)CN2C(=O)NC3(CCc4ccccc43)C2=O)cc1 (centres undefined) | -0.1% (inactive)
87 | CN1C[C@]2(C=C3CCCCC3n3c(=O)n(-c4ccccc4)c(=O)n32)N=C1NC(=O)c1ccccc1 (some centres undefined) | -1.71% (inactive)
88 | Cn1c(=O)c2c(nc(N/N=C/c3cccs3)n2Cc2ccc(Br)cc2)n(C)c1=O | 18.6% (inactive)
89 | CC1CCN(CCCNC(=O)CN2C(=O)CSc3ccc(S(=O)(=O)N4CCCCC4)cc32)CC1 | 3.44% (inactive)
90 | COc1cc(NC(=O)c2ccc(CNc3c(N4CCCC4)c(=O)c3=O)cc2)cc(OC)c1OC | -2.1% (inactive)
91 | CC1(c2ccc3ccccc3c2)NC(=O)N(CC(N)=O)C1=O (centres undefined) | 3.94% (inactive)
92 | COC(=O)c1c(NC(=O)COc2ccc(Cl)cc2Cl)sc2c1CC(C)(C)NC2(C)C | 6% (inactive)
93 | C[C@H](NS(=O)(=O)c1ccc(Cl)cc1)C(=O)OCC(=O)N1CCOCC1 | 7.01% (inactive)
94 | Cc1nc(-c2nnc(SCC(=O)Nc3cc(C(F)(F)F)cc(C(F)(F)F)c3)n2C)cs1 | 1.31% (inactive)
